A selection: hits, their analogues and other compounds. The true share with any hit is near 6.5%.
Fluor 339 460 – intrinsic fluorescence of library compounds, ex339/em460 – biochemical, MLSMR library, data from DPM-DC assay, artefact control, profiling panel | compound autofluorescence, ex339/em460 nm, NADH buffer; active compounds read high; 1 = no-compound wells, NADH background | fluorescence fold increase at 10 µM | 65,000 tested, 5.5% active | AID 709;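 active = at 10 µM, mean starting fluorescence two-fold or more over control wells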;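 note: signal is the first read of a kinetic run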
Abs 340nm – absorbance at 340 nm | compound absorbance at 340 nm, fold over control | fold change at 10 µM | 65,000 tested, under 10 active | AID 708;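 active = at 10 µM dose, initial 340 nm absorbance at least 2 fold that of control wells; inactive = change under 2 fold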;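 note: initial absorbance extrapolated from kinetic A340 decline of NADH oxidation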
NADH enzymes – inhibition of NAD/NADH coupling enzymes, library profiling; IC50, µM (series often up to 10 µM), without a hit: at the top dose inhibition; 65,000 tested, 0.02% active; coupled PK/LDH NADH assays, four targets; AID 774;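 active = single-dose screening hits from any of four coupled enzyme assays that gave an IC50 when retested across doses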;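 note: the DPM-DC format reads NADH fluorescence rather than 340 nm absorbance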
Spn DPM-DC inh – blocks S. pneumoniae diphosphomevalonate decarboxylase | AID 556 | 65,000 tested, 0.49% active | purified DPM-DC, PK/LDH coupled NADH fluorescence | calls only at 10 µM;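 active = the 320 compounds with the highest percent inhibition in the single-dose primary screen, excluding strongly autofluorescent ones, cut at about 32% in these data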;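 note: kinetic rate of NADH fluorescence loss reporting ADP formed by the decarboxylase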
MK inhibit – blocks S. pneumoniae mevalonate kinase | 65,000 tested, 0.48% active | AID 555 | inhibition, % at 10 µM | purified MK, PK/LDH-coupled NADH absorbance 340 nm;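 active = ranked among the strongest by inhibition in the single 10 µM screen, a fixed top-ranked set picked for dose follow-up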
Spn PMK inh – inhibitors of Streptococcus pneumoniae phosphomevalonate kinase. purified PMK, PK/LDH-coupled NADH absorbance 340 nm. inhibition, % at 10 µM. 65,000 tested, 0.49% active;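 active = top-ranked compounds by inhibition in the single 10 µM screen, taking a fixed number of the strongest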;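 note: 0% = full reaction with DMSO carrier and 100% = background rate without enzyme reaction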
The depositor's hits bear a star; i = inactive; · = no result shown; + = active, no number.

SMILES | Fluor 339 460 | Abs 340nm | NADH enzymes | Spn DPM-DC inh | MK inhibit | Spn PMK inh
FC(F)(F)c1cccc(N2CCN(Cc3ccoc3)CC2)c1 | 1.1 | 1.1 | 21% | i | 50* | 12
COc1ccc2[nH]c(C(=O)O)c(NS(=O)(=O)c3ccc(OC)c(OC)c3)c2c1 | 2.2* | 1.1 | 14% | i | 4 | 11
COc1ccc(C2=CC(c3ccc(C)cc3)n3nnnc3N2)cc1 (stereo not given) | 1.3 | 1.1 | 3% | i | 0 | 10
CCOc1ccc2ccccc2c1C(=O)Nc1cc(=O)n(C)c(=O)n1C | 1.1 | 1 | 2% | i | 2 | 4
Cc1cccc(Nc2ccccc2C(=O)O)c1C | 0.96 | 1 | 3% | i | 4 | 4
CCOC(=O)CC1=CC(C)(CC(=O)OCC)C(C#N)(C#N)C(N)=C1C#N (stereo not given) | 1.1 | 1.1 | 3% | i | 7 | 3
CCC(=O)Nc1ccc2c(c1)C(=O)N(C1CCCCC1)C2=O | 3.9* | 1.1 | 4% | · | 1 | 7
O=S(=O)(NCCCN1CCN(c2ccccc2F)CC1)c1cccc2cccnc12 | 1 | 1 | 1% | i | 0 | 2
COc1c(Cl)cc(-c2noc(C)c2C(=O)NC(C)C)cc1Cl | 1.1 | 1 | 4% | i | 5 | 1
COc1ccc(S(=O)(=O)N2CCC(N3CCCCC3)CC2)cc1 | 1.1 | 1 | 12% | i | 32 | 4
COc1cc(CNC2CCCC2)cc(OC)c1 | 1.1 | 1.1 | 14% | i | 41* | 0
Cc1cccc(-n2c(=O)[nH]c3c(C(N)=O)nc(-c4ccccc4Cl)nc32)c1 | 2.1* | 1.1 | 6% | · | 3 | 9
O=C1CC(N(Cc2ccco2)C(=O)Nc2ccc(F)cc2)C(=O)N1c1ccc(F)cc1 (stereo not given) | 1.1 | 1.1 | 8% | i | 14 | 5
Cn1c(=O)c2c(SCC(=O)NCc3ccco3)nc(CC(C)(C)C)nc2n(C)c1=O | 1.1 | 1 | 1% | i | 4 | 0
COc1ccc(C(=O)Nc2c(N)nc(SCC(=O)N3CCCCCC3)[nH]c2=O)cc1OC | 1 | 1 | 7% | i | 5 | 17
COCCNc1oc(-c2ccc(C)cc2)nc1C#N | 2.5* | 1 | 3% | · | 0 | 7
Cc1c(/C=N/n2cnnc2)c2ccccc2n1CCOc1ccc(Cl)cc1 | 1 | 1.1 | 4% | i | 10 | 0
Cn1nnnc1Sc1ncnc2scc(-c3ccc(F)cc3)c12 | 1.1 | 0.96 | 11% | i | 5 | 29*
Cn1c(=O)c2c(-c3ccccc3)n(N3CCOCC3)cc2n(C)c1=O | 1.3 | 1 | 7% | i | 14 | 6
Cc1cc(C)c2cc(C#N)c(NCCCNC(=O)CCC(=O)O)nc2c1 | 3.7* | 1 | 6% | · | 2 | 10
CN1C(=O)CSc2ccc(NC(=O)NCCC3=CCCCC3)cc21 | 1 | 1.1 | 7% | i | 13 | 2
COc1ccc(-n2nnnc2SCC(=O)Nc2cccc(C)n2)cc1OC | 1 | 1 | 5% | i | 10 | 4
COc1ccc(CCNc2oc(COc3ccccc3F)nc2C#N)cc1 | 1.2 | 1 | 9% | i | 2 | 14
CCOC(=O)CCc1c(C)nc2cc(-c3ccccc3OC)[nH]n2c1=O | 1.5 | 1.1 | 8% | i | 2 | 4
CCOC(=O)COn1c(=O)c(=O)n(O)c2ccccc21 | 1 | 1.1 | 3% | i | 2 | 8
SMILES | Fluor 339 460 | Abs 340nm | NADH enzymes | Spn DPM-DC inh | MK inhibit | Spn PMK inh
CCn1c(C(=O)Nc2ccsc2C(=O)OC)cc2sc(Cl)cc21 | 2.1* | 1.1 | 13% | · | 26 | 0
COc1ccc(-c2cc3nc4c(c(N5CCC6(CC5)OCCO6)n3n2)CCCC4)cc1 | 2* | 1 | 5% | i | 6 | 8
CC(=O)Nc1ccc(C2Nc3ccccc3C(=O)N2C2CCCCC2)cc1 (stereo not given) | 2.2* | 1 | 7% | · | 3 | 10
CCOC(=O)CNc1c(-c2ccc(O)cc2)nc2ccc(Cl)cn12 | 1.8 | 1.1 | 7% | i | 6 | 5
Cc1ccc2nc(-c3ccc(SCC(=O)O)nc3)[nH]c2c1 | 3.8* | 1 | 17% | + | 8 | 9
C/C=C(\C)CN1CCN(c2cc(C)ccc2C)CC1 | 1.1 | 1.1 | 12% | i | 36 | 0
C/C(=N\O)c1c(C)c2ccccc2n1C | 1.1 | 1 | 4% | i | 1 | 10
CCCCOC(=O)n1c(SCC(=O)N(CC)CC)nc2ccccc21 | 1 | 0.98 | 3% | i | 0 | 5
C/C(=C1/SC(N2CCCC2)=NC1=O)c1ccc(Br)cc1 | 1 | 1.1 | 7% | i | 6 | 12
COc1ccc2nc(NCc3ccccc3)[nH]c2c1 | 1.1 | 1 | 6% | i | 9 | 10
c1csc(-c2ccc3ccccc3n2)c1 | 2.6* | 1.1 | 13% | i | 7 | 13
CCc1c(C)nc(SCC(=O)CC(=O)OC(C)C)c(C#N)c1C | 2.2* | 1 | 11% | i | 12 | 11
Cn1cc(C(=O)NCCN2CCN(c3ccccc3F)CC2)c2c3ccccc3n(C)c2c1=O | 3.5* | 1.1 | 11% | i | 2 | 8
CCC(=O)N(Cc1ccco1)c1nc(-c2ccccc2)cs1 | 1 | 1 | 9% | i | 0 | 27*
O=C(O)CCS(=O)(=O)Cc1ccccc1F | 1.1 | 1 | 9% | i | 1 | 27*
N#Cc1cc(N)c(Nc2ccccc2)cc1C#N | 3.5* | 1.1 | 14% | i | 0 | 10
Cn1c(=O)[nH]c2cc(Cl)cnc21 | 1.1 | 1 | 5% | i | 0 | 10
Brc1ccccc1Cn1c(-c2cncs2)nc2ccccc21 | 1.1 | 1.1 | 0% | i | 0 | 0
CCOc1ccc(CCNC(=O)CN2CCN(Cc3ccccc3C)C2=O)cc1OCC | 1.1 | 0.98 | 5% | i | 0 | 15
Cc1cccn2c(=O)c3cc(C(=O)NCc4cccnc4)c(=N)n(C(C)C)c3nc12 | 3.7* | 1.1 | 11% | · | 15 | 7
CCOc1ccc2[nH]c(=O)c(CN(Cc3ccco3)Cc3nnnn3Cc3ccccc3)cc2c1 | 2* | 1.1 | 4% | i | 9 | 1
CCOc1ccc(-c2nc(C#N)c(NC3CC3)o2)cc1 | 3.8* | 1 | 15% | · | 13 | 17
CC(=O)N1CCC(=O)N(C(C)C)c2ccccc21 | 1.1 | 1 | 6% | i | 0 | 17
COc1ccccc1N(C(=O)c1snc(C(N)=O)c1N)C(C(=O)NCCC(C)C)c1ccco1 (stereo not given) | 2.5* | 1.1 | 10% | i | 7 | 7
COCC(=O)Nc1nc2n(n1)C(c1ccc(OC)cc1)CC(c1ccc(OC)cc1)N2 (stereo not given) | 2 | 1 | 4% | i | 6 | 0

Screening results from PubChem BioAssay.
